# In all, about 69,000 compounds went through this assay and about 8,600 (12%) showed an effect of 50% or more. Shown is part of a subset that was picked to be rich in strong results.
# System: Plasmodium berghei
# Experiment: Screen against P. berghei liver stage (PbLuc), transformed with Luciferase, at 10uM
# Format: functional, HepG2
# Settings: tested at 10 uM
row,Structure (SMILES),INHIBITION
1,CCC(CO)N(Cc1ccsc1)Cc1ccccc1C(=O)O (stereo not given),-69.3%
2,CN(C[C@@H]1CCC[C@@H]2CN(c3ncccn3)C[C@@H]21)C1CC1,38.3%
3,Cc1nnc(NCCC(=O)NCc2ccccc2)c(C#N)c1C,12.3%
4,COc1ccccc1N1CCN(c2nc(N)nc3[nH]cnc23)CC1,20.6%
5,CNc1nc(CNC(=O)Nc2cc(Cl)ccc2F)cs1,-41.85%
6,Cc1nn(C)c(C)c1C1CCCN1c1ncnc2sccc12 (stereo not given),70.5%
7,O=C(NCCc1ccncc1)c1cccc(S(=O)(=O)NC2CC2)c1,-78.5%
8,CC(C)CN(c1cn[nH]c1)S(=O)(=O)c1cccc(C#N)c1,10.8%
9,COCCNC(=O)c1cc(-c2ccc3c(c2)CCO3)n[nH]1,-18.9%
10,c1cncc(N2CCCC3(CCN(CCN4CCCC4)CC3)C2)c1,-26.1%
11,COCCNC(=O)Cn1cc(OCc2ccccc2)c(=O)cc1CO,-8.66%
12,CCn1ncc(CNc2[nH]cnc3nncc2-3)c1C,25.3%
13,CC(C)(N)C(=O)N1CCCC(c2cncc(Oc3cccnc3)n2)C1 (stereo not given),41.2%
14,CCOCCNC(=O)c1cccc(S(=O)(=O)NC[C@@H]2C[C@H](F)CN2)c1,-3.87%
15,CC(c1nc(C2CC2)no1)N1CCN(CCc2ccncc2)CC1 (stereo not given),-45.9%
16,c1ccn2c(C3CCCN(c4ncnc5c4CCNC5)C3)nnc2c1 (stereo not given),-20.8%
17,CC1CCN(C(=O)[C@@H]2CC[C@@H]3[C@@H](CCN3c3ncc(F)cn3)O2)CC1,62.4%
18,CC(C)N1CCC(CC(=O)NC[C@H]2CCc3ccccc3O2)CC1,7.4%
19,Cc1cccc(S(=O)(=O)NCC2CCN(c3cnccn3)CC2)c1,-87.6%
20,CCC1(O)CCCN(c2nc(C(C)(C)C)nc3c2cnn3C)C1 (stereo not given),48%
21,C[C@@H]1CN(CCCOc2ccc(F)cc2)CC[C@@]1(O)C1CCOCC1,7.24%
22,c1ccc2oc(CCCN3CCCC(Cn4cncn4)C3)nc2c1 (stereo not given),45.7%
23,Cn1ccnc1C1CCN(C(=O)COCC(F)(F)C(F)F)CC1,59.1%
24,Cc1ccsc1C(=O)NCc1ccnc(C2CCCOC2)n1 (stereo not given),5.1%
25,CCc1cc(N2CCC(NCCc3nc(C)c(C)s3)CC2)nc(C)n1,30.3%
26,CC(C)n1cnnc1CN(C)Cc1cnc(-c2ccccn2)nc1,-36.3%
27,O=C(NCc1nnc2n1CCCCC2)N(CC1CCOC1)C1CC1 (stereo not given),55%

row,Structure (SMILES),INHIBITION
1,Cc1cccc(C(Nc2nccc(C)n2)C2CC2)n1 (stereo not given),6.66%
2,Cc1cc(=O)n(CCNS(=O)(=O)c2cccc(C(F)(F)F)c2)cn1,68.5%
3,CC(C)CNC(=O)C1=NOC2(CCN(Cc3ccoc3)C2)C1 (stereo not given),-4.26%
4,O=C(c1ccc(Cl)cc1)N1CC2(CCNC2)OCc2ccccc21 (stereo not given),39.1%
5,N#Cc1ccc(NC2CCN(Cc3ccccn3)CC2)c(F)c1,-5.78%
6,O=C(C1CCOC1)N1CCC2(CCN(Cc3nccs3)CC2)CC1 (stereo not given),52%
7,COc1ccc(N2CCCC3(C2)CN(c2nncs2)CCO3)cc1 (stereo not given),65.6%
8,COc1c(C2CCCN2Cc2nnc(C3CC3)n2C)c(C)nn1C (stereo not given),5.94%
9,Cc1cc(C(=O)CN2C(=O)c3ccccc3CS2(=O)=O)c(C)[nH]1,56.4%
10,CC(C)=CCN1C[C@@H]2CC[C@H]1CN(C(=O)Cn1c(C)cc(C)nc1=O)C2,-35%
11,c1ccc(OCc2n[nH]c3c2CN(CC2CC2)C3)nc1,-23.3%
12,CC(=O)c1cn(CCC(=O)N[C@@H](CC(C)C)C(=O)O)c2ccccc12,11.9%
13,CC(C)(C)NC(=O)COc1ccc(Oc2ccccn2)cc1,23.7%
14,COc1ccc(OCCC(=O)N2CCCC2Cn2cccn2)cc1 (stereo not given),-10.1%
15,CC(O)CN1CCC(CNCc2ccccc2F)CC1 (stereo not given),-34.365%
16,COc1cc(F)cc(NC(=O)NCc2cccc(N(C)C)n2)c1,55.3%
17,CCCOc1cccc(OCc2ccon2)c1,91.3%
18,COc1cccc([C@H]2CN(C(C)=O)[C@@H]3CCN(Cc4ccsc4)C[C@H]23)c1,63.4%
19,Cc1nn(C)c(N(C)C)c1CNCc1cccc(Cn2ccnc2)c1,-31.5%
20,O=C(NC1CC1)c1cccc(S(=O)(=O)NCCc2nc(C3CC3)no2)c1,-86.5%
21,Cn1cc(NS(=O)(=O)c2ccc3c(c2)CCCC3)ccc1=O,81.1%
22,Cc1nc(C(=O)N(C)CC(F)(F)C(F)(F)F)c2ccccn12,3.03%
23,CC(C)c1nn(C)c(Cl)c1CNCc1cccnc1N(C)C,57.5%
24,Cc1nc(CSCCC(=O)NCC(=O)NC(C)C)cs1,29.4%
25,c1cc(-c2ccc3nc(C4CCN(CC5CC5)CC4)nn3c2)cs1,23.6%
26,O=C1[C@@H]2CC[C@@H](CN(C3CCOCC3)C2)N1Cc1cscn1,33%
27,CCN(Cc1ccncc1)Cc1c[nH]nc1-c1ccc(F)cc1,14.8%

row,Structure (SMILES),INHIBITION
1,Cc1ccc(CNC(=O)NCc2ccco2)s1,10.7%
2,O=C(CO)N1CCC(c2ccnc(Nc3cc(C(F)(F)F)ccn3)n2)C1 (stereo not given),20.2%
3,CC(O)CNCc1ccc(OCc2ccc3c(c2)OCCO3)cc1 (stereo not given),72.6%
4,Cc1cc(CN2CCc3nc(C(C)C)nc(O)c3CC2)c(C)s1,62.9%
5,Nc1ncccc1C(=O)NCc1cccc(Cl)c1,69.8%
6,CN(C)C(=O)CN1C[C@H]2CC[C@@H](C1)N(Cc1ccc(Cl)cc1Cl)C2,19.1%
7,O=C(Cc1c[nH]c2ccccc12)N1CCC(Nc2cccnn2)CC1,21.8%
8,Cc1cc(NC(=O)CCN2CCCC2Cn2cccn2)no1 (stereo not given),31.9%
9,CCn1ccnc1CN1CCCN(C(=O)c2cc(C)nn2CC)CC1,32.3665%
10,Nc1nnnn1NCc1ccccc1C(F)(F)F,-24.6%
11,CCN(CC)S(=O)(=O)N1CCCC(c2ccc(C(=O)O)cc2)C1 (stereo not given),36.8%
12,COc1ccc(Cl)cc1CCNC(=O)NCc1ccncc1,-23.5%
13,O=C(c1ccco1)N1CCC2(CC1)C(=O)Nc1ccccc12,64.4%
14,Cc1cccnc1CC(C)Nc1ncc(C)c(N(C)C)n1 (stereo not given),27.9%
15,Cc1nc(Nc2nnc(C)s2)cc(C2CCCN2C(C)C)n1 (stereo not given),-15.3%
16,CCn1nnc2c1C(COCC(=O)N(C)C)CN(Cc1ccco1)C2 (stereo not given),-3.26%
17,O=C(N1CCCC1)N1C[C@H]2CCC[C@@]2(COCc2ccccn2)C1,63.8%
18,O=C1NC2(CCN(C(=O)c3ccc(Cl)cc3)CC2)CC1c1ccccc1 (stereo not given),14%
19,O=C(CCN1CCOC1=O)Nc1cnn(-c2ccccc2Cl)c1,13.3%
20,COc1ccc(C(=O)N2CCCCC2c2ccccn2)c(OC)n1 (stereo not given),53.2%
21,Cc1cc(CN(C)Cc2ncc(-c3cccs3)o2)no1,1.84%
22,Cn1cnc(S(=O)(=O)NCCCN2CCCC2=O)c1Cl,4.71%
23,COCc1cccc(CNC(=O)c2c(C)noc2C(C)C)c1,42.9%
24,Cc1ccc(C2CSCCN2C(=O)c2cnsn2)o1 (stereo not given),8.46%
25,CCN1CCN(CC(=O)N2CCOC(Cc3ccc(OC)cc3)C2)CC1 (stereo not given),-42.1%
26,OC(CN1CCN(Cc2nc(C3CC3)no2)CC1)c1ccccc1 (stereo not given),-45.9%
27,Cc1cc(=O)c2cc(F)ccc2n1CC(=O)O,71.3%

row,Structure (SMILES),INHIBITION
1,CCC[C@H]1CN(c2cncc(C(=O)N(C)C)n2)C[C@@H]1N(C)C,33.7%
2,CC1CCN(c2nc(O)cc(C3CC(=O)N(C4CCCCC4)C3)n2)CC1 (stereo not given),11.475%
3,O=C(NCc1ccccc1)N1CCC(Oc2ncccc2Br)CC1,74.4%
4,Cc1cc(C(F)(F)F)nc(CCNc2nc(C)nc3sccc23)n1,43.2%
5,Cc1nc(O)cc(C2CCN(Cc3ccc(F)c(F)c3)C2)n1 (stereo not given),30.8%
6,Cc1ccc2c(c1)c(CNC(=O)C1CCCN(CC(N)=O)C1)nn2C (stereo not given),10.5%
7,CN(C)C(=O)c1nc2c(n1C)CCN(Cc1ccccc1)C2,-31.4%
8,CNC(=O)[C@H]1C[C@@H]2CN(C(=O)c3ccccn3)C[C@@H]2N1S(C)(=O)=O,37.2%
9,Cc1noc(C[C@@H]2COC[C@H]3CN(S(C)(=O)=O)C[C@@H]23)n1,26.5%
10,COCCN1CC[C@H](O)[C@@H]1Cc1ccccc1,0.79%
11,O=C(NCc1ccco1)[C@H]1CC[C@@H]2[C@@H](CCN2Cc2cccnc2)O1,-66%
12,Cc1cccc(CNCC2COC3(CCCC3)O2)c1C (stereo not given),50%
13,Cc1nn(C)c(Cl)c1C1CCCN1CC(=O)NC1CCCCC1 (stereo not given),14.7%
14,Cn1cc(CN2CCCC23CCN(C(=O)c2cccs2)CC3)cn1,28.4%
15,CC(C)(C)NCc1nn(Cc2ccccc2)nc1-c1ccccc1,45.8%
16,Cc1ccc(S(=O)(=O)NC(=O)c2cccc3c2OCCO3)c(C)c1,23.7%
17,Cc1nn(C)c(C)c1C(=O)N1CCOCC1CC(=O)c1ccco1 (stereo not given),17.4%
18,CCC1(CC)CC(=O)N(CC(O)c2ccc(Cl)cc2)C1=O (stereo not given),7.3%
19,COCCC1(CO)CCCN(C(=O)c2cc(=O)[nH]c(=O)[nH]2)C1 (stereo not given),0.33%
20,CCN1Cc2ccccc2CC2(CCN(C(=O)N(C)C)CC2)C1=O,36.5%
21,CC(C)n1cnnc1CN(C)C(=O)c1cnn2ccccc12,38.2%
22,Fc1ccccc1CN(CCCn1ccnc1)CC1CCOC1 (stereo not given),1.62%
23,COc1ccc(OC2CCN(C(=O)CCc3nc(Cl)n[nH]3)CC2)cc1,28.4%
24,COc1ccccc1C1CNC(=O)c2nc(-c3ncc[nH]3)[nH]c2C1 (stereo not given),1.81%

# Reference: ChEMBL document CHEMBL4513216, “Probing the Open Global Health Chemical Diversity Library for Multistage-Active Starting Points for Next-Generation Antimalarials” (ACS Infect Dis, 2020)
